Legend:
Assay in all cases: PBM binding z-score (relative to random genomic background probes); higher = stronger binding; sequences stand for … in GC…GCGATTGACAGCGTAGAATGAAGG
[1] = system: FXR:RXRa (NR concentration 270 nM, RXRa partner concentration 90 nM)
Summary of the method: (§1)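 Antibodies against each partner of ligand-free nuclear receptor dimers (one per run) detected binding on custom Agilent 4×180K protein-binding microarrays after 1 h incubation. The double-stranded probes had 34-nt variable regions carrying direct-repeat seeds, single-nucleotide variants, half-site ablations and random human genomic background sequences. Binding z-scores, from regression-normalized fluorescence, use the random background probes as reference.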

[2] = system: LXRa:RXRa (NR concentration 270 nM, RXRa partner concentration 90 nM)
Summary of the method: as §1

[3] = system: LXRa homodimer (NR concentration 270 nM)
Summary of the method: as §1

[4] = system: LXRb:RXRa (NR concentration 270 nM, RXRa partner concentration 90 nM)
Summary of the method: as §1

[5] = system: LXRb homodimer (NR concentration 270 nM)
Summary of the method: as §1

[6] = system: PPARa:RXRa (NR concentration 270 nM, RXRa partner concentration 90 nM)
Summary of the method: as §1

[7] = system: PPARg:RXRa (NR concentration 180 nM, RXRa partner concentration 90 nM)
Summary of the method: as §1

[8] = system: PPARg:RXRa 270nM:90nM, anti-RXR (NR concentration 270 nM, RXRa partner concentration 90 nM)
Summary of the method: as §1

[9] = system: PPARg:RXRa 30nM:10nM, anti-RXR (NR concentration 30 nM, RXRa partner concentration 10 nM)
Summary of the method: as §1

[10] = system: PPARg:RXRa 90nM:30nM, anti-RXR (NR concentration 90 nM, RXRa partner concentration 30 nM)
Summary of the method: as §1

Sequence | PBM binding z-score [1] | PBM binding z-score [2] | PBM binding z-score [3] | PBM binding z-score [4] | PBM binding z-score [5] | PBM binding z-score [6] | PBM binding z-score [7] | PBM binding z-score [8] | PBM binding z-score [9] | PBM binding z-score [10]
TCGTGTAGATCAATAGAGGTTAAGAAAGTGCGCT | 0.712 | 3.48 | 0.576 | 1.76 | -0.163 | 1.86 | 0.088 | 1.57 | 2.53 | 2.13
ACTAGCACGCCAAGTTTGGGTCACTCAAACAAAG | 0.0024 | -0.138 | -0.715 | 0.642 | -0.337 | 1.17 | -0.0065 | -0.00833 | -0.577 | -0.34
CGTCCAAGGTCAGCAGGTCAGTGGAAGCGACGTG | 5.74 | 3.85 | 0.538 | 2.96 | -0.217 | 4.94 | 4.05 | 4.15 | 0.99 | 2.87
GCTAGCAGGCCATTTGGCTCACTCAATGACGGGC | -0.798 | -0.75 | -0.83 | -1.31 | -1.31 | -0.645 | 0.277 | -0.576 | -0.918 | -0.656
GGAGCGAGGGCAAGTTGATAGCAGAGTTTGATGG | 0.394 | 0.0427 | -0.544 | 0.219 | -0.594 | 0.728 | 0.238 | 0.276 | -0.604 | -0.121
AATAGAGGGTCATCGTAGGCCAGAGTACGCACAG | 6.8 | 6.19 | 1.56 | 3.89 | 0.604 | 5.5 | 5.46 | 5.11 | 2.13 | 3.89
CGAACTACGTCATTGACAGGACAGTGAATAGTAA | -0.386 | -0.38 | -0.195 | -0.327 | -0.182 | -0.47 | 0.307 | -0.251 | -0.294 | -0.164
ATCTCTAGGTAACCAAGTCCAGTGAATGCCGAAC | 0.284 | 0.199 | -0.00888 | 0.0348 | 0.546 | 0.54 | 0.444 | 0.891 | 0.172 | 0.381
TCTGCTAGGTCTGTTGGTCAGCTAACGAGCTGCC | -0.418 | -0.439 | -1.21 | -0.715 | 0.485 | -0.204 | -1.23 | 0.384 | 0.834 | 0.687
GCTAGCAGGCCACTTGGGTCACTCAATGACGGGC | 0.0158 | -0.115 | -0.748 | 0.0102 | -0.778 | 0.888 | 0.483 | 0.199 | -0.326 | -0.355
TCATATAGGTAGAGGTGAAAGTCGAACGATATGA | 0.743 | 0.996 | -0.23 | 0.833 | -0.246 | 2.43 | 1.96 | 3.02 | 3.6 | 3.28
TCATATAGGTAAAGATGAAAGTCGAACGATATGA | 0.255 | 0.326 | -0.224 | 0.183 | -0.264 | 0.972 | 1.38 | 2.08 | 3.79 | 3.02
ATCGAAAGGTCGGGGTGAGTATAGAGAAAGGGAA | 3.39 | 3.1 | 0.378 | 3.56 | 1.97 | 4.39 | 2.87 | 2.83 | 1.07 | 2.04
CGAACTAGGTCAAGGACAGAGAATCTCCGCACGC | 3.32 | 1.95 | -0.0711 | 1.25 | -0.37 | 4.47 | 7.55 | 6.28 | 3.62 | 5.63
CAAACTAGGTCAAGAGGTCAGAGTCCGCTTCCCG | 5.85 | 5.23 | 3.2 | 4.21 | 0.8 | 6.08 | 9.79 | 7.9 | 6.89 | 8.32
TCATATAGGTAAATGCAAGGTGAAAGTCCGATCT | 1.57 | 1.44 | 0.321 | 1.2 | 0.456 | 2.03 | 1.03 | 2.44 | 4.33 | 3.47
AGAATGAGGTTATACGTAGATCAGCGAAGAAAGT | 1.93 | 1.66 | -0.0526 | 1.22 | -0.284 | 3.27 | 1.91 | 1.88 | 0.445 | 1.21
TCTGCTAGGTCAGTTGGTCAGCGAACGAGCTGCC | 1.05 | 0.587 | -0.495 | 0.166 | 0.433 | 1.57 | 0.47 | 1.87 | 1.06 | 1.38
ACTCGGAGGACAAAGGTCAGACCTACGCCAGTGA | 4.44 | 4.05 | 2.02 | 3.64 | 0.528 | 4.93 | 7.6 | 6.95 | 4.94 | 6.85

Sequence | PBM binding z-score [1] | PBM binding z-score [2] | PBM binding z-score [3] | PBM binding z-score [4] | PBM binding z-score [5] | PBM binding z-score [6] | PBM binding z-score [7] | PBM binding z-score [8] | PBM binding z-score [9] | PBM binding z-score [10]
ATCTCTAGGTAACCAAGTTCAGCGAATGCCGAAC | 0.438 | 0.886 | 0.803 | 0.7 | 0.602 | 1.4 | 0.655 | 1.07 | 0.316 | 0.524
CCTCGGAGGACAGAAGGCCAGAGCTGTCCGCTTT | -0.543 | -0.556 | -1.17 | -1.28 | -1.6 | -1.15 | -0.739 | -1.08 | -1.21 | -1.06
TTACCAAGGTGAAAGTCGTTGATCCCTCTGTAGA | 0.729 | 0.757 | -0.418 | 0.587 | -0.747 | 2.1 | 0.615 | 1.61 | 0.371 | 1.12
CCTTACGGGTCACGAGGCTATAGCACGACGAGCG | 6.52 | 3.97 | 0.0117 | 3.26 | -0.222 | 5.83 | 6.52 | 5.91 | 2.64 | 4.4
TCATATAGGTAAATACTAGGTGAAAGTCCGATCT | 1.19 | 1.08 | 0.534 | 0.889 | 0.276 | 2.16 | 2.46 | 3.26 | 4.4 | 3.92
GTACGAAGGTGAATAGGTCGTTGATGAGTAGGCG | 0.531 | 0.661 | -0.364 | 0.505 | -0.557 | 2.15 | 1.38 | 1.87 | 0.421 | 1.22
TCTTGTAGATCAAAGGTTATGAAAGCCGAAGCCT | 1.67 | 2.16 | 0.00882 | 2.21 | 0.156 | 4.58 | 7.9 | 7.7 | 7.23 | 8.56
CGTCAAAGTGCAACTAAGGTAACGTAAAGCACGC | 0.888 | 0.803 | -0.122 | 0.5 | -0.623 | 1.29 | 0.842 | 0.685 | 0.0299 | 0.977
ATATGTAGGTTTAGGGTCATTCAGGTTGGTTCGC | 4.11 | 3.91 | 1.71 | 3.97 | 1.36 | 4.59 | 5.96 | 6.54 | 4.91 | 6.7
CGTCCAAGGTCATCAGGTCAGTGAAAGCGACGTG | 7.31 | 5.49 | 1.85 | 4.14 | 0.684 | 5.83 | 6.35 | 6.07 | 2.32 | 4.84
ATCTATAGGTAAAGTTCAGTGAAAGATCGATAGA | 1.21 | 1.7 | 1.38 | 1.19 | 0.71 | 2.2 | 3.67 | 4.69 | 2.81 | 4.71
ATCTCTAGGTAACAGTTCAGTGAATCCCGAGGAT | 0.279 | 0.179 | 0.588 | 0.193 | 0.937 | 2.24 | 3.39 | 4.74 | 3.06 | 4.55
CCTAGCAGGCCAATCTGGGTCAATCAAGGCTTGA | 0.324 | 1.22 | -0.656 | 0.742 | -1.17 | 3.09 | 1.49 | 1.95 | -0.105 | 1
CCTGCTAGGTCAATGGTCAACTAAAGCAGCTCGC | 3.09 | 2.16 | -0.236 | 1.83 | -0.0517 | 3.42 | 5.68 | 5.74 | 4.25 | 5.51
CGAACTAGGTCAAGGGCAGTGAATCTCCGCACGC | 3.56 | 2.14 | -0.0571 | 1.21 | -0.428 | 4.64 | 8.03 | 6.75 | 4.74 | 6.89
ACTCGGAGGACAAAGGTCAGAGCTACGCCAGTGA | 4.09 | 4.15 | 1.61 | 3.4 | 0.202 | 4.93 | 7.6 | 7.06 | 5.63 | 7.83
TCGAGTAGGTTAGTCGGGGCATTCATCCAACATA | 0.0168 | -0.035 | 0.0686 | 0.86 | -0.262 | 0.795 | 0.0659 | 0.755 | 1.55 | 0.83
CGAACTAGGTCAAGGACAGTGAGTCTCCGCACGC | 3.12 | 1.84 | -0.202 | 0.891 | -0.739 | 4.6 | 7.31 | 6.21 | 3.52 | 5.83
ATATGTAGGTTAGCTGGGGTAATTCAGACTAGGC | 0.983 | 0.79 | 0.216 | 1.28 | 0.815 | 2.91 | 3.61 | 3 | 0.942 | 2.01
